Assay results: PubChem BioAssay AID485317 (Broad Institute, 2010)
About 11,000 (3.8%) of roughly 290,000 compounds were called active.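 Rule for the calls: active = mean replicate inhibition above about 79%, with every replicate also reaching it (limit read from the data); inconclusive = only one of the two criteria met; inactive = mean below limit and not every replicate reaching it.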 What follows is part of a selection rich in actives, with near analogues and random picks from the rest.

The compounds below were run against FAD-linked sulfhydryl oxidase ALR (Homo sapiens) (UniProt P55789) (assay: ALR-catalysed DTT oxidation blockers – biochemical, H2O2 detection, HRP-luminol luminescence, single point, primary screen (AID 485317)). Settings: purified ALR, stronger effect = higher value, concentration not given here.
Sequence of FAD-linked sulfhydryl oxidase ALR (Homo sapiens) (P55789 whole entry, looked up): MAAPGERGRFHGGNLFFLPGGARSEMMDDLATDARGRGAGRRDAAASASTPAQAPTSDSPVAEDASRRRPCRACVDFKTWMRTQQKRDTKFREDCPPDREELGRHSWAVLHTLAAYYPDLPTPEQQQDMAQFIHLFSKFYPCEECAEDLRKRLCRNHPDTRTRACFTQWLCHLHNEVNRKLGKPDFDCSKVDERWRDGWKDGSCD

SMILES	inhibition
Fc1ccc(N2CCN(Cc3cnc(Oc4ccc(Br)cc4)s3)CC2)cc1	1.01% (inactive)
COc1cc(C2C(C(=O)c3ccc(C)o3)=C(O)C(=O)N2CCc2ccccc2)ccc1O (centres undefined)	51.3% (inactive)
O=C(O)c1ccccc1C(=O)NC1=NN(c2ccccc2)CC1	98.4% (active)
COC(=O)c1c(NC(=O)CCCC(=O)O)sc2c1CCCCC2	-5.42% (inactive)
O=C(OCC(=O)N1CCN(c2ccccc2)CC1)c1ccc([N+](=O)[O-])s1	-44.6% (inactive)
CCOc1ccc(OCC(=O)OC(C)C(=O)NC2CCCCC2C)cc1 (centres undefined)	-1.89% (inactive)
O=S1(=O)CC/C(=N\Nc2ccc(F)cc2)c2ccsc21	98.3% (active)
COc1ccc(S(=O)(=O)Nc2cc(C)on2)cc1NC(C)=O	-7.72% (inactive)
O=C(COC(=O)c1ccc(F)c(S(=O)(=O)N2CCOCC2)c1)NCc1ccc2c(c1)OCO2	-8.6% (inactive)
Cc1ccc(S(=O)(=O)Nc2nc(C)cc(N/N=C/c3ccc(O)cc3)n2)cc1	98.5% (active)
Cc1cc(NC(=O)CSc2nnc(-c3ccco3)n2N)no1	-0.748% (inactive)
CC(=O)C1=C(C)NC2=C(C(=O)CC(C)(C)C2)C1C (centres undefined)	-3.96% (inactive)
CSc1nsc(SCC(=O)Nc2cc(C(=O)O)ccc2C)n1	8.91% (inactive)
C[C@@H]1CN([C@H](C)CO)C(=O)c2cc(NC(=O)NC3CCCCC3)ccc2O[C@H]1CN(C)S(C)(=O)=O	0.076% (inactive)
Cc1ccccc1NC(=O)CNc1ccccc1N1CCCCC1	87.1% (active)
CC1CCCN(C(=O)CN2C(=O)c3ccccc3S2(=O)=O)C1 (centres undefined)	-1.06% (inactive)
Cc1[nH]c2ccccc2c1C(=O)CSCC(=O)O	98.3% (active)
Cc1c(C)c(C)c(S(=O)(=O)NCCc2ccccn2)c(C)c1C	3.53% (inactive)
O=C(Nc1ccccc1Cl)/C(Cl)=C(\Cl)S(=O)c1ccccc1 (centres undefined)	97.6% (active)
CCCNC(=O)c1onc(CSc2ccc(F)cc2)c1C(=O)NC(C)C	3.87% (inactive)
CN(CC(=O)Nc1cccc(F)c1)C(=O)C1CC(=O)N(CCc2ccccc2)C1 (centres undefined)	-3.35% (inactive)
COCOc1cc(O)c(C(=O)/C=C/c2ccc(OCOC)c(OCOC)c2)c(OCOC)c1	94.9% (active)

SMILES	inhibition
CCOC(=O)c1c(-c2cccc(N)c2)cn2ccccc12	99% (active)
Cc1cc(OCCCCOc2ccc(C#N)cc2)ccc1[N+](=O)[O-]	3.02% (inactive)
COc1ccccc1C(=O)NCC(=O)NCCSc1ccc(Br)cc1	-5.14% (inactive)
Cc1ccc(C)c(NC(=O)COC(=O)c2nn(C)c(=O)c3ccccc23)c1	-9.61% (inactive)
CCOC(=O)CSC1=C(C#N)C(c2sccc2C)CC(=O)N1 (centres undefined)	2.21% (inactive)
Cc1ccc(-c2c3c(=O)n(C)c(=O)n(C)c3cn2-c2ccccc2O)cc1	-5.8% (inactive)
O=C(N[C@@H]1C/C=C\C[C@@H](CC(=O)N(CCO)Cc2ccccc2)C(=O)N[C@H](Cc2ccccc2)COC1=O)OCC1c2ccccc2-c2ccccc21	5.13% (inactive)
CCNC(=S)N(CCc1c(C)[nH]c2ccc(C)cc12)Cc1ccco1	69.2% (inactive)
O=C(CSCc1ccccc1)Nc1ccccc1	-3.32% (inactive)
Nc1ccc(Nc2ccccc2)cc1	-2.25% (inactive)
NC(=O)c1c(NC(=O)c2ccccc2)sc2c1CCCC2	-3.69% (inactive)
Cc1ccc(C)c(S(=O)(=O)N2CCN(c3ncnc4sccc34)CC2)c1	-13.7% (inactive)
NC(=O)c1c(NC(=O)CSc2nc(N)cc(=O)[nH]2)sc2c1CCCC2	36% (inactive)
Cc1[nH]c2ccccc2c1/C=N/NC(=O)CNC(=O)c1ccc2c(c1)OCO2	-4.62% (inactive)
Oc1ccccc1C1=NN(c2ccccc2)C(c2ccccc2)C1 (centres undefined)	47.4% (inactive)
COCCNc1nnc(SCC(=O)NNC(=O)c2ccco2)s1	-2.35% (inactive)
CC1=NN(C(N)=S)C(=O)C1N=Nc1cc(Cl)ccc1Cl (centres undefined)	34.1% (inactive)
O=S(=O)(c1ccc(Cl)cc1)c1nc(-c2ccco2)oc1N1CCCCC1	5.77% (inactive)
NC(=O)c1c(Nc2nc3c(F)cccc3s2)sc2c1CCCC2	87.1% (active)
CCOc1cc(-c2cc(-c3ccc(OC)cc3)nc(N)c2C#N)ccc1O	41.9% (inactive)
CCCCNc1c(-c2ccc(OC)c(Sc3ccc(OC)cc3)c2)nc2ccc(Cl)cn12	-8.2% (inactive)
O=C(OCC1OC(Oc2ccc(O)cc2)C(O)C(O)C1O)c1ccccc1 (centres undefined)	23.2% (inactive)
